# For part of these data: Potency and affinity values are given separately. Calls of active or inactive are those of the source.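 The calls were made as follows, unless noted: active = dose curve with midpoint inside tested range, moderate steepness, plateau gap beyond fit error, low compound glow and bead-link interference; inactive = the rest.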
# Columns and labels:
# [1] = target: Cell division control protein 42 homolog (Homo sapiens) (UniProt P60953); experiment: activated mutant Cdc42 GTP-binding inhibitors, dose response, biochemical, multiplex bead flow cytometry, Bodipy-FL-GTP (AID 1333;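 active = fitted half-maximal concentration within the tested dose range, moderate curve steepness, a statistically real signal drop, and little compound fluorescence or tag-binding interference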)
# [2] = target: Cell division control protein 42 homolog (Homo sapiens) (UniProt P60953); experiment: wildtype Cdc42 GTP-binding inhibitors, dose response, biochemical, multiplex bead flow cytometry, Bodipy-FL-GTP (AID 1334;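 active = fitted half-maximal concentration within the tested range, moderate curve steepness, significant signal drop, and little compound fluorescence or bead-linkage interference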); conditions: bead-based flow cytometry, Bodipy-FL-GTP binding to GST-Cdc42; at 100 µM (top of the series) unless noted
# [3] = target: GTPase HRas (Homo sapiens) (UniProt P01112); experiment: inhibitors of GTP binding to wildtype Ras, dose response, biochemical, multiplex bead flow cytometry (AID 1335;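 active = fitted half-maximal concentration within 10 nM to 100 µM, steepness 0.5 to 2, significant signal drop, low assay interference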); conditions: bead-based flow cytometry, Bodipy-GTP binding to GST-Ras; at 100 µM (top of the series) unless noted
# [4] = system: Ras-related protein Rab-7a (dog), GTP binding; experiment: Rab7 GTP binding inhibitors, potency, dose response, biochemical, wildtype, multiplex bead flow cytometry (AID 1336; call rule not given here)
# [5] = target: Ras-related C3 botulinum toxin substrate 1 (Homo sapiens) (UniProt P63000); experiment: wildtype Rac1 GTP binding inhibitors, dose response, biochemical, multiplex bead flow cytometry (AID 1340); conditions: GST-Rac1 beads, Bodipy-FL-GTP binding; at 100 µM (top of the series) unless noted
# [6] = target: GTPase HRas (Homo sapiens) (UniProt P01112); experiment: activated Ras mutant GTP binding inhibitors, dose response, biochemical, multiplex bead flow cytometry (AID 1341;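 active = dose-response curve with midpoint inside the tested range, moderate steepness, significant amplitude and little compound fluorescence or bead-attachment interference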;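 also: GST-tagged constitutively activated Ras mutant immobilized on beads and multiplexed with other GTPases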)
# Sequence of Cell division control protein 42 homolog (Homo sapiens) (P60953 whole entry, looked up): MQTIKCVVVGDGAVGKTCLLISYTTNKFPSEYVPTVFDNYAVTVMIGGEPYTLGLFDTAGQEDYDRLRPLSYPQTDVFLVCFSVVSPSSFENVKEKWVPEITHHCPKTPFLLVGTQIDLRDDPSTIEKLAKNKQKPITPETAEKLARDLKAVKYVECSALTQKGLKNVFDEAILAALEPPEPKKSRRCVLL
# Sequence of GTPase HRas (Homo sapiens) (P01112 whole entry, looked up): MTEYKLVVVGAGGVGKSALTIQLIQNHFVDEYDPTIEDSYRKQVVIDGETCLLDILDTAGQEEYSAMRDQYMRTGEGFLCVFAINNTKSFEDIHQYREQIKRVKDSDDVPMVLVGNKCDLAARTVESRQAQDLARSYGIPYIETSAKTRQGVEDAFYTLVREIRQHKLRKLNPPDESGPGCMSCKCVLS
SMILES,outcome [1],"fluorescence, percent of control (lower = inhibition) [2] [%]","GTP binding, percent of control [3] [%]",outcome [4],"GTP binding signal, raw median fluorescence (lower = inhibition) (MCF (arbitrary fluorescence units)) [5]",outcome [6]
O=C(Nc1cccc(-c2nc3ncccc3o2)c1)c1sc2ccccc2c1Cl,inactive,88.9,340,inactive,343,inactive
Cc1cc(C)nc(Nc2nc(=O)c3ccccc3s2)n1,inactive,50.5,61.9,inactive,205,inactive
Cc1cccc(/C=N/N(CCO)C2=NS(=O)(=O)c3ccccc32)c1,inactive,28.3,67.6,inactive,139,inactive
O=C(O)CCCCCNS(=O)(=O)c1cccc2c1C(=O)c1ccccc1C2=O,inactive,32.5,45.9,inactive,0,inactive
CCCN(CC1CC1)C(=S)Nc1ccc(Oc2ccccc2)cc1,inactive,26.1,81.4,inactive,258,inactive
COc1ccc(CCNc2cc(=O)[nH]c(N)n2)cc1,inactive,34.1,48.2,inactive,94.3,inactive
CCOC(=O)N1CCN(Cc2cn[nH]c2-c2cc3ccccc3o2)CC1,inactive,34.4,82.1,inactive,246,inactive
COc1ccc(/C=C2/N=C(SCC(=O)Nc3cc(C)on3)N(c3ccccc3)C2=O)cc1,inactive,41.3,54.1,inactive,177,inactive
Cc1cc2nc3c(=O)n(C4CCCCC4)c(=O)[nH]c3nc2cc1N,inactive,42.7,53.2,inactive,146,inactive
COc1cc([N+](=O)[O-])cc(/C=N/NC(=O)c2ccc(NC(=O)c3ccc(C)cc3)cc2)c1O,inactive,33,77.6,inactive,226,inactive
O=C(COc1ccccc1/C=C\c1[nH]c(=O)[nH]c(=O)c1[N+](=O)[O-])Nc1ccccc1,inactive,29.1,77.1,inactive,191,inactive
Cc1cc(/C=c2\sc3nc4ccccc4n3c2=O)c(C)n1-c1ccc(C(=O)O)cc1,inactive,18.4,70.1,inactive,204,inactive
COc1ccc2c(C)cc3nncn3c2c1,inactive,51.4,92.8,inactive,202,inactive
N#C/C(=C/c1ccc(N2CCCCCC2)o1)c1ccc(Cl)cc1,inactive,127,205,inactive,210,inactive
COc1ccc2c(c1)c(C(=O)O)cn2CCOc1ccccc1C,inactive,61.2,204,inactive,59.4,inactive
O=C(CCc1ccc(S(=O)(=O)NCCc2ccccc2)cc1)Nc1ccc2c(c1)OCO2,inactive,52.3,67.2,inactive,212,inactive
CCC(C)(C)c1ccc(OCCCC[n+]2ccccc2)c(C(C)(C)CC)c1,inactive,32.7,78.7,inactive,278,inactive
Cc1cc(C)cc(OCCSc2nc3ccccc3n2CC(=O)O)c1,inactive,58.4,87.4,inactive,31,inactive
COc1cc(/C=C2\SC(c3ccccc3)=NC2=O)cc(Cl)c1O,inactive,26.3,71,inactive,190,inactive
OCCC1CN(Cc2cccc(O)c2)CCN1CCc1ccccc1 (stereo not given),inactive,40.6,90.6,inactive,342,inactive
Cc1ccc2cc3cc(C(=O)N4CCN(Cc5ccccc5)CC4)sc3nc2c1,inactive,87.8,156,inactive,188,inactive
CC1(C)Cc2c(sc(NC(=O)c3ccc(Br)o3)c2C#N)CO1,inactive,49.4,62.3,inactive,212,inactive
COc1ccc(C(=O)C2CCCN(C(=O)c3cc4nc(C)cc(C)n4n3)C2)cc1F (stereo not given),inactive,41.4,95.1,inactive,274,inactive
Cc1cc(OCCn2cc(C(=O)O)c3ccccc32)ccc1Cl,inactive,58.3,84.4,inactive,28.3,inactive
O=C(Cn1c(-c2cscn2)nc2ccccc21)Nc1cc(F)ccc1F,inactive,33.9,75.9,inactive,210,inactive
Nc1c(S(=O)(=O)c2cccs2)c2nc3ccccc3nc2n1/N=C/c1cccc(O)c1,inactive,30.6,77.3,inactive,101,inactive
CNC(=O)COC(=O)c1cc(NC(=O)c2ccco2)c(OC)c(OC)c1,inactive,39.3,78,inactive,158,inactive
Cc1cc2ncn(CCC(=O)NC(C)(C)C)c2cc1C,inactive,40,88.1,inactive,320,inactive
O=C1c2ccccc2-n2c1nc1ccccc1c2=O,inactive,35.1,78.8,inactive,204,inactive
COc1ccccc1CNCc1sc(C(=O)O)cc1C,inactive,61.8,85.7,inactive,35.2,inactive
